p53ts 32C kill = p53ts cell cytotoxicity, permissive temperature. Potency, µM (doses to about 46.1 µM), most hits filed as cytotoxic. 130,000 tested, 0.93% active. AID 924. H1299-p53A138V at 32C, ATP luminescence viability, 24 h; also: nearly all actives have a fitted effect of over 55% in size
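Viability by ATPlite luminescence after 24 h compound treatment (up to 46 uM) at the permissive 32C. Cells are H1299 carrying p53 A138V. Scale runs from DMSO basal to 100 uM tamoxifen as full kill; AC50 from Hill fits.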
p53ts 39C tox = kills p53ts cells at the nonpermissive temperature; H1299-p53A138V viability at 39C, ATP luminescence, 24 h; Potency, µM (series often up to 46.1 µM), most hits filed as cytotoxic; 130,000 tested, 1.5% active; also: nearly all actives have a fitted effect of over 55% in size
IkB signaling = suppresses IkB signaling in ABC-DLBCL reporter cells | 110,000 tested, 0.04% active | Potency, µM (doses to about 57.1 µM) | ABC-DLBCL IkBa-CBG/CBR dual luciferase ratio, 4 h; response scale: scaled: untreated 0%, proteasome inhibitor 100%; active = well fitted curve in the direction sought with a large enough effect in the signal ratio, not every such curve was filed as active; inconclusive = small, poorly fitted or top-dose-only effect, or a change in a side signal; the % refers to the signal ratio;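 also: the direction sought is a rising ratio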
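In this assay, an IκBα–CBG68 fusion accumulates when IKK-driven degradation is blocked; native CBR normalizes for cell number. OCI-Ly3 cells were treated 4 h with compound and doxycycline, then green and red light read after Chroma-Glo addition.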
Luciferase inh = blocks Photinus pyralis firefly luciferase activity | P08659 | purified firefly luciferase, luminescence, 8 min | Potency, µM (top dose mostly 57.1 µM), hits mostly inhibitors | 72,000 tested, 2.2% active; also: nearly all actives have a fitted effect of over 40% in size
Target sequence (P08659 whole entry, looked up): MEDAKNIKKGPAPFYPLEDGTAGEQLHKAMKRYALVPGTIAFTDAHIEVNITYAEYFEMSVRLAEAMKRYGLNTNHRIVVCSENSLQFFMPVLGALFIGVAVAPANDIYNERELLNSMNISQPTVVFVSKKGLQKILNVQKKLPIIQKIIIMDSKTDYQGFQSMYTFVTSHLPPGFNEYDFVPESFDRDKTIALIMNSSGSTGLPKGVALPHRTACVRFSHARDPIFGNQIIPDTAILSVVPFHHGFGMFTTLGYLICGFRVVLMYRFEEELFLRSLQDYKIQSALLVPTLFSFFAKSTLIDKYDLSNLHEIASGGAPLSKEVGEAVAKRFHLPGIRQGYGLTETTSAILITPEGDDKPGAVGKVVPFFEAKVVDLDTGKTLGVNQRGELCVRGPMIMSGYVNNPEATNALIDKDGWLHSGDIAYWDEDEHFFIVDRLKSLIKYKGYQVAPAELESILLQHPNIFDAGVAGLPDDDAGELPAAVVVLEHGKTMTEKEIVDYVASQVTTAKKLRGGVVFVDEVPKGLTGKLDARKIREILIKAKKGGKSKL
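qHTS concentration-response profiling: light output of P. pyralis luciferase with luciferin and 10 uM ATP, imidazole buffer pH 7.2. Read by luminescence after 8-min room-temperature incubation.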
Imprint erasure = inducers of genomic imprint erasure in mouse ES cells. AID 1948. 110,000 tested, 0.02% active. Potency, µM (series often up to 60.7 µM), usual class: activators. mouse ES Peg3-LacZ reporter, beta-gal luminescence, 40 h
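Each well holds 300 Peg3LacZ-Neo (maternal) female ES cells incubated 40 h at 37C, 5% CO2. LacZ is measured by BetaGlo luminescence, with AC50 and maximum efficacy derived from dose-response curves.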
Large screens that a line does not name were inactive; ! = not active in a repeat. Only some compounds are listed: those with a hit (about 2.4% of all), similar ones and a draw of the others. Unless noted, calls follow the shape of the dose curve; as a rule, active = well fitted curve in the direction sought with a large enough effect; inconclusive = small, poorly fitted or top-dose-only effect, or another doubt; inactive = no such curve, though single readings can be large; an effect the other way counts as inactive or inconclusive.

Brc1ccccc1-c1nc(-c2ccccc2)no1	p53ts 32C kill 13µM, p53ts 39C tox inconclusive, Luciferase inh 3.2µM
Cc1nc2nc(-c3cccs3)cn2nc1C	p53ts 32C kill inconclusive, p53ts 39C tox inconclusive, Luciferase inh 20µM
COc1ccc2nc(N3CCCC3)c(C#N)cc2c1	none
COc1ccc(C)cc1Nc1cc(C)nc2nc(C)nn12	none
O=C(Cn1cnc2ccccc2c1=O)c1ccc2c(c1)OCCO2	p53ts 32C kill inconclusive, p53ts 39C tox inconclusive, Luciferase inh 13µM
CC(C)C(=O)Nc1ccc2c(c1)nc1n2CCSC1	none
CCN1C(=O)c2ccccc2Sc2ccc(NC(=O)Nc3ccc(C(C)=O)cc3)cc21	none (no result: Luciferase inh)
COC(=O)CCC(=O)c1oc2ccc(Br)cc2c1N	p53ts 32C kill inconclusive, p53ts 39C tox inconclusive, Luciferase inh 13µM
CN(C)C(=O)CSc1cccc2cccnc12	IkB signaling inconclusive
CCN(C(=O)Cn1nc(Cc2cccnc2)c2ccccc2c1=O)c1cc(C)ccc1C	IkB signaling inconclusive (no result: Luciferase inh)
CCCCN(CC)CCNC(=O)c1cc2c(-c3ccc(Cl)cc3)nn(C)c2s1	p53ts 39C tox 16µM, IkB signaling inconclusive (no result: Luciferase inh)
CN(C)c1ccc(N=Cc2ccco2)cc1	IkB signaling inconclusive, Luciferase inh 20µM
CCc1ccc(NC(=O)c2ccc(F)c(S(=O)(=O)NC3CCCCCC3)c2)cc1	IkB signaling inconclusive (no result: Luciferase inh)
c1ccc(-c2noc(-c3cccc4ccccc34)n2)cc1	p53ts 39C tox inconclusive, IkB signaling inconclusive, Luciferase inh 16µM
Cc1ccc(N2CCN(C(=O)c3cnn(-c4ccc(C)c(C)c4)c3C3CCNCC3)CC2)c(C)c1	p53ts 39C tox 20µM (no result: Luciferase inh)
Cc1cc(NC(=O)Nc2ccc3c(ccn3C)c2)sn1	p53ts 32C kill inconclusive, p53ts 39C tox inconclusive, Luciferase inh 32µM!
CCCCOC(=O)c1ccc(NC(=O)c2sc3nc(C)cc(C)c3c2N)cc1	p53ts 32C kill 16µM, p53ts 39C tox inconclusive, IkB signaling inconclusive (no result: Luciferase inh)
Cc1ccc2oc(-c3ccc(NC(=O)CCC(=O)O)cc3)nc2c1	p53ts 32C kill inconclusive, p53ts 39C tox 16µM, IkB signaling inconclusive (no result: Luciferase inh)
CCCCN(CC)C(=O)c1nn(C)c2c1CSc1ccccc1-2	p53ts 32C kill inconclusive (no result: Luciferase inh)
Fc1ccc(C2=CC(c3ccc(F)cc3)n3c(nc4ccccc43)N2)cc1 (stereo not given)	p53ts 32C kill 10µM, p53ts 39C tox 13µM, IkB signaling inconclusive (no result: Luciferase inh)
COc1ccc(NC(=O)Nc2ccc(N(C)C)cc2)cc1	p53ts 39C tox inconclusive, Luciferase inh 13µM
Cc1cc(OCC(=O)Nc2ccc(C(=O)OC3CCCCC3)cc2)cc(C)c1Cl	IkB signaling inconclusive (no result: Luciferase inh)
O=C(NCCc1ccccc1Cl)c1ccc2c(c1)nc1n2CCOC1	p53ts 32C kill 15.8µM, p53ts 39C tox 3.98µM (no result: Luciferase inh)
Cc1ccc(Cl)cc1N1CCN(C(=O)c2cnn(-c3ccc(Cl)cc3)c2C2CCNCC2)CC1	IkB signaling inconclusive (no result: Luciferase inh)
CN(c1ccc(O)cc1)c1nc(-c2ccccc2)cs1	p53ts 32C kill inconclusive, p53ts 39C tox inconclusive, IkB signaling inconclusive, Luciferase inh 12.6µM
COc1ccc2nc(-c3ccc(N)cc3)[nH]c2c1	p53ts 32C kill 16µM, p53ts 39C tox inconclusive (no result: IkB signaling, Luciferase inh, Imprint erasure)
Nc1ccc2nc(-c3ccccn3)[nH]c2c1	p53ts 32C kill inconclusive (no result: IkB signaling, Luciferase inh, Imprint erasure)
CCOC(=O)c1cc(-c2ccc(OC)cc2)n(CCC(=O)NC2CCC(C)CC2)c1C (stereo not given)	none (no result: Luciferase inh)
COc1ccc(OC)c(-c2nnc3n(CCc4ccccc4)c(=O)c4ccccc4n23)c1	p53ts 39C tox 13µM, IkB signaling inconclusive (no result: Luciferase inh)
CCOc1ccccc1NC(=O)Cn1c(=O)n(Cc2ccco2)c(=O)c2ccc(C(=O)NC3CCCC3)cc21	p53ts 39C tox inconclusive (no result: Luciferase inh)
Cc1ccc(S(=O)(=O)N(CC(=O)O)c2ccc(Cl)cc2)cc1	none (no result: IkB signaling, Luciferase inh, Imprint erasure)
CCCCN(C)CC(O)Cn1cc(/C=C/C(=O)c2ccc(OCC)cc2)c2ccccc21 (stereo not given)	p53ts 32C kill 16µM, p53ts 39C tox 5µM, IkB signaling inconclusive (no result: Luciferase inh)
COc1cccc2c1[C@@H]1CN(CCCCn3c(=O)[nH]c4c(sc5ncc(-c6ccccc6)nc54)c3=O)C[C@H]1CO2	p53ts 32C kill inconclusive, p53ts 39C tox inconclusive (no result: Imprint erasure)
CCc1ccccc1Nc1cc(C(=O)NC(C)c2ccccc2)c2ccccc2n1 (stereo not given)	IkB signaling inconclusive (no result: Luciferase inh)

Bioassay records from PubChem.
